UGM FP inh: Mtb UDP-galactopyranose mutase inhibition; 0.06% of 320,000 active; inhibition, % at 10 µM; purified UGM, fluorescence polarization probe displacement; P9WIQ1; in the data active = inhibition above about 10%, passing the limit was not always enough; inconclusive = no clear call, values can overlap the other calls
FBA Mtb inh: inhibits M. tuberculosis FBA enzyme | purified M. tuberculosis FBA, fluorescence read-out | 2.3% of 360,000 active | inhibition, % at 1 µM | P9WQA3 | AID 588726;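 also: 0% = vehicle and 100% = reference inhibitor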
GDH-TPI counter-1: counter-screen for M. tuberculosis FBA inhibitors: GDH-TPI coupled enzymes; inhibition, % at 4.8 µM; AID 588335; 1.2% of 360,000 active; GDH-TPI coupled enzyme counterscreen, NADH absorbance; in the data active = inhibition above about 30%;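 also: 0% = DMSO wells and 100% = wells lacking the enzyme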
Mtb bLac sens: beta-lactam sensitization of Mtb H37Rv. inhibition, % at 25 µM. M. tuberculosis H37Rv growth with meropenem, percent inhibition. 0.27% of 330,000 active. AID 434955; call rule not given here;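 also: growth measured after seven days incubation then overnight dye step; 0% = bacteria only wells and 100% = bacteria with antibiotic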
Rv3671c inh: Rv3671c (M. tuberculosis) protease inhibition; P9WHR9; inhibition, % at 5.96 µM; 0.048% of 320,000 active; AID 2606; in the data active = inhibition above about 38%;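 also: extracellular domain of Rv3671c used as enzyme; 0% = enzyme with DMSO and 100% = no enzyme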
Target sequence (P9WHR9 whole entry, looked up, the tested form may be a part): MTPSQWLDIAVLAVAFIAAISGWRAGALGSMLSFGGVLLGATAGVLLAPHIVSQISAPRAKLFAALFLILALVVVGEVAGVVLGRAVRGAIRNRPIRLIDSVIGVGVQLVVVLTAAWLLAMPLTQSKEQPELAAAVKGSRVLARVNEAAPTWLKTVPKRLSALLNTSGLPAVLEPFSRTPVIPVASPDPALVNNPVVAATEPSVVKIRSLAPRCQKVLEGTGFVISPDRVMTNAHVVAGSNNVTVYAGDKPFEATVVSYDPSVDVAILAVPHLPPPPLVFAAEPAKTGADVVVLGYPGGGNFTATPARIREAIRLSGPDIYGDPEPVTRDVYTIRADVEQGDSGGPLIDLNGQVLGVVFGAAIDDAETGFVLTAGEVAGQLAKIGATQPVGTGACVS
RecA splice inh: Mtb RecA intein splicing inhibition; P9WHJ3; cell-free RecA intein splicing, fluorescence; inhibition, % (no concentration beside the values); 0.75% of 290,000 active; AID 2221; in the data active = inhibition above about 30%; inconclusive = no clear call, values can overlap the other calls;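 also: 0% = vehicle wells and 100% = reference inhibitor control wells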
Mtb FBA confirm: Mtb FBA inhibition, confirmed | shares compounds with FBA Mtb inh | AID 651616 | 78% of 5,600 active | inhibition, % at 1 µM | purified M. tuberculosis FBA, fluorescence read-out;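 also: 0% = vehicle wells and 100% = reference inhibitor wells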
GDH-TPI counter-2: inhibits GDH-TPI coupling enzymes, flagging Mtb FBA hits. shares compounds with FBA Mtb inh. GDH-TPI coupled enzyme counterscreen, fluorescence. inhibition, % at 1 µM. 81% of 5,600 active. AID 652141; in the data active = inhibition above about 10%
* = called active by the depositor; u = inconclusive; x = no result shown; + = active, no number; ! = a repeat was not active. Only some compounds are listed: those with a hit (about 4% of all), similar ones and a draw of the others. Rule as the data show it, unless noted: active = inhibition above about 27%; inactive = the rest.

SMILES	UGM FP inh	FBA Mtb inh	GDH-TPI counter-1	Mtb bLac sens	Rv3671c inh	RecA splice inh	Mtb FBA confirm	GDH-TPI counter-2
COc1cc(-c2nc3cccc(C)n3c2NCC2CCCO2)ccc1O (centres undefined)	-2	29*	-10	2	4	-82	+	+
COCCNC(=O)C(=O)NCC1OCCN1S(=O)(=O)c1ccc(F)cc1 (centres undefined)	3	-2	3	-10	-2	0	x	x
Cc1cc(OCC(=O)Nc2ccc(CCO)cc2)c2c(C)c(C)c(=O)oc2c1	2	33*	7	5	-7	0	1	-3
O=C(NCCN1CCOCC1)c1ccc2c(c1)N(Cc1ccccc1)C(=O)CS2	1	-7	-8	1	-2	1	x	x
C(=C\c1ccco1)/C1=NN(c2ccccc2)C(c2ccco2)C1 (centres undefined)	-3	40*	12	12	-15	-193	+	+
Cc1ccc2nc(-c3ccco3)c(Cc3ccccc3)n2c1	x	36*	x	x	x	x	181*	108*
CC(C)N1CCC(N2CCN(Cc3cc(F)ccc3-n3cccn3)CC2CCO)CC1 (centres undefined)	-1	2	11	-8	9	-3	x	x
CN1CCc2c1nc1ccccc1c2N (tested in a mixture with another compound)	0	29*	9	4	-4	-1	96*	83*
Cn1ccc2c(-c3cccc4ccccc34)cc3c(c21)C1CCC3O1 (centres undefined)	x	58*	x	x	x	x	60*	42*
CCCc1nc2oc3c(NCC(C)O)ncnc3c2c2c1CCCC2 (centres undefined)	1	36*	1	0	-1	1	68*	45*
COc1ccc(/C=C2/SC(=S)NC2=O)cc1OCc1ccccc1	-2	-1	19	88	-34	-1	x	x
COc1ccccc1-c1nc(-c2ccccc2)[nH]c(=O)c1C#N	-6	3	-4	-6	-16	-3	x	x
COc1cc2c(cc1O)C[C@H]1c3c(cc(O)c(OC)c3-2)CCN1C	-1	47*	4	-1	6	x	32*	23*
O=S(=O)(Nc1ccc(-c2cn3cccnc3n2)cc1)c1ccccc1	1	64*	16	1	-6	2	10	-7
CCCC1Cc2c(sc3ncnc(N)c23)CO1 (centres undefined)	1	28*	2	5	0	-2	142*	121*
Cc1cccc(C)c1NC(=O)COc1ccc2c(C)c(Cc3ccccc3)c(=O)oc2c1C	0	1	0	3	3	0	x	x
CC(=O)Nc1nc2ccc(-c3nc4ccccc4o3)cc2s1	-2	105*	23	0	-24	-2	92*	75*
Nc1nc2ccc(Cl)cc2[nH]1	x	0	-6	x	x	x	x	x
Cn1c2ccc(F)cc2c2ncn(Cc3ccccn3)c(=O)c21	-1	27*	18	-6	-4	-4	47*	41*
CC(C#N)Sc1ncnc2sc3c(c12)CCC3 (centres undefined)	0	-2	-7	2	-1	3	x	x
CCN(CC)C(=O)c1ccc2nc(-c3ccccc3)c(-c3ccccc3)nc2c1	-3	48*	12	6	-6	0	49*	40*
COc1ccc(C2C(C#N)=C(N)Oc3c2c(-c2ccccc2)nn3-c2ccccc2)c(OC)c1OC (centres undefined)	x	0	12	-9	-14	6	x	x
O=C(CC(=O)Nc1cccc(F)c1)Nc1cccc(F)c1	0	-1	-13	6	-9	-1	x	x
CNc1ccc2ncc(-c3ccc(OC)c(OC)c3)n2n1	x	44*	17	x	x	x	11	7
CC1(C)C2CCC(CN)C1C2 (centres undefined)	x	-1	8	x	x	x	x	x
SMILES	UGM FP inh	FBA Mtb inh	GDH-TPI counter-1	Mtb bLac sens	Rv3671c inh	RecA splice inh	Mtb FBA confirm	GDH-TPI counter-2
CN(C(=O)CSc1nnc(-c2ccco2)n1Cc1ccccc1)C1CCS(=O)(=O)C1 (centres undefined)	3	3	1	1	8	x	x	x
Cc1ccccc1C1=Nn2c(nnc2-c2ccco2)SC1	-2	0	-1	13	5	1	x	x
CCn1ncc(-c2ccnc3cc(C(=O)O)nn23)c1C	0	68*	9	-3	5	5	137*	131*
COc1ccccc1NC(=O)c1coc(=O)c(Br)c1	-1	63*	5	-2	-7	2	52*	46*
CCOC(=O)N1CCN(C(=O)c2cccn3c(=O)c4cc(Br)ccc4nc23)CC1	-2	16	7	-4	-2	x	x	x
Cc1ccc2nc(C3CCCCC3)c(Cc3ccccc3)n2c1	x	28*	x	x	x	x	3	-3
O=C(c1ccc(=O)[nH]n1)N1CCN(S(=O)(=O)c2cccc(F)c2)CC1	x	3	5	x	x	x	x	x
COc1ccc2oc(C(=O)NC(C)c3ccccn3)c(C)c2c1 (centres undefined)	1	33*	3	-2	-4	x	94*	83*
C[C@H]1CN([C@@H](C)CO)S(=O)(=O)c2ccc(Br)cc2O[C@H]1CN(C)C(=O)Nc1ccccc1F	x	0	-3	x	x	x	x	x
COc1cccc2sc(Nc3nnc(-c4ccc(F)cc4)o3)nc12	0	49*	40*	99	-2	-12	+	+
CCCCNS(=O)(=O)c1cccc(NC(=O)[C@@H]2O[C@H](CO)[C@H](O)[C@H](O)[C@H]2O)c1	x	-1	-5	x	x	x	x	x
COc1ccc(-c2oc3ncnc(NCCCN(C)C)c3c2-c2ccc(OC)cc2)cc1	-3	46*	16	63	2	-4	69*	72*
CCOC(=O)C1CCCN(c2oc(-c3ccc(F)cc3)nc2C#N)C1 (centres undefined)	1	30*	3	2	-8	8	+	197*
Cc1ccc(Oc2ccc(NC(=O)CSc3n[nH]c(N)n3)cc2)cc1	-1	32*	11	-1	1	2	-1	-3
O=C(N/N=C/c1cccc2ccccc12)c1cccnc1	0	-4	24	3	-9	1	x	x
CCN1C[C@]2(COC(=O)c3ccccc3N)CC[C@H](OC)C34[C@@H]5C[C@H]6[C@H](OC)[C@@H]5[C@](O)(C[C@@H]6OC)[C@@](O)([C@H]13)[C@@H](OC)[C@@H]42	2	43*	2	u	7	-2	59*	39*
NS(=O)(=O)c1ccc(NC(=O)COC(=O)C2CC2)cc1	2	-1	2	2	-2	x	x	x
Cc1cc(=O)oc2ccc(OCC(=O)NCc3ccco3)cc12	0	7	5	-6	-3	-2	x	x
COCCCN1C(=O)C(CC(=O)NC2CCCC2)CC(C(=O)N2CCOCC2)=C1C (centres undefined)	x	1	0	x	x	x	x	x
CCC(C)NC(=O)c1cc2c(=O)[nH]c3ccc(C)cc3c2s1 (centres undefined)	1	70*	24	5	-46	-7	89*	65*

Source: PubChem BioAssay
